The values that follow come from PubChem BioAssay (NCI).

SMILES strings stand for the structures. The panel holds about 83,000 compounds, 20% with a hit somewhere; the sample as a whole holds those more often.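 Step 1: grow cells in 96-well plates. Step 2: add test compound at a single concentration. Step 3: incubate 48 h. Step 4: record percent growth.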 Activity calls are given as the source filed them. Rule for the calls: active = growth percent below 10; inactive = the rest.

The experiment concerns RPMI-8226 leukemia. The experiment can be described thus: NCI-60 one-dose screen, 48 h (100 = growth as untreated, 0 = no growth, -100 = all killed). The note with it: 10 µM unless noted.
For `O=C(/C=C/c1cn(-c2ccccc2)nc1-c1ccc(Cl)cc1)c1cc2ccccc2oc1=O`, the growth was 70.8% (inactive). Regarding `CCN1C(=O)N(CC)C2SC(N/N=C/c3ccc(OC)cc3)=NC21` (stereo not drawn), the growth is 17.6% (inactive). With `O=C(O)c1ccc(-n2cc(CNc3ccc(F)cc3)c(-c3ccc(C(F)(F)F)cc3)n2)cc1`, the growth was 86.5% (inactive).

In the case of `COc1cc(/C=C/C(=O)c2ccc(NC(=O)COc3cccc4cccnc34)cc2)cc(OC)c1OC`, the growth was 12.9% (inactive).

With `COc1cc(CNC(=O)Cc2ccccc2[N+](=O)[O-])ccc1OCC(=O)NO`, the growth is 118% (inactive).

Regarding `Oc1ccc(CSc2nnc(-c3cnccn3)o2)c2cccnc12`, the growth is 7.74% (active). Take `O=C(NCCCNc1cc(-c2cn(-c3ccccc3)nc2-c2cccc(O)c2)ccn1)Nc1ccc(F)cc1`: the growth was -31.1% (active). Next, `COc1ccc(-c2nn(-c3ccccc3)cc2/C=C/C(=O)c2ccc(NC(=O)CCCCCCC(=O)NO)cc2)cc1`: 115% (inactive); `O=C1[C@H]2Cc3c([nH]c4ccccc34)[C@@H](c3c(Cl)cccc3Cl)N2C(=O)CN1C1CCN(Cc2ccccc2)CC1`: 60.3% (inactive); `COc1cccc(/C=C/C(=O)c2ccc(NC(=O)COc3cccc4cccnc34)cc2)c1`: 73.4% (inactive). Next, `CCCC(=O)NC(c1cccnc1)c1cc(Cl)c2cccnc2c1O` (stereo not drawn): 30.7% (inactive); `C/C(=N/Nc1nc(N/N=C(/C)c2ccc([N+](=O)[O-])cc2)nc(N2CCOCC2)n1)c1ccc([N+](=O)[O-])cc1`: 64.7% (inactive); `Oc1ccc(CSc2nnc(-c3cnccn3)n2-c2ccccc2)c2cccnc12`: 29.1% (inactive). For `CCOC(=O)C1=C(C)Nc2nc3ccccc3n2C1c1ccccc1` (stereo not drawn), the growth was 97.4% (inactive). In the case of `Oc1ccc(CSc2nnc(-c3ccc(Br)cc3)o2)c2cccnc12` it was 10.8% (inactive).

In the case of `CNC(=O)c1cc(N2CCc3cc(NC(=O)Nc4ccc(Cl)c(Cl)c4)ccc32)ccn1`, the growth was 57.1% (inactive). In the case of `COc1cc2cc(Oc3ccc(NC(=O)Nc4cc(C(F)(F)F)cc(C(F)(F)F)c4)cc3)c(C)nc2cc1OCCN(C)C` it was 113% (inactive). Next, `Cc1cc(O)c(=O)cc2c1C[C@H]1CC(C)(C)/C=C/C[C@]3(C)Oc4cc(=O)c(O)cc(C)c4C[C@H]3C[C@H](O)[C@@]1(C)O2`: -0.673% (active). For the compound `COc1ccc(-c2nnc(SCc3ccc(O)c4ncccc34)n2-c2ccccc2)cc1`, the growth is 10.9% (inactive).

In the case of `O=C(CCCCCCN1CC(=O)N2[C@@H](c3ccc(Cl)c(F)c3)c3[nH]c4ccccc4c3C[C@H]2C1=O)NO`, the growth was 59.1% (inactive). Next, `Oc1ccc(CSc2nnc(-c3ccccc3)n2-c2ccccc2)c2cccnc12`: 10.9% (inactive); `Cc1ccc(NC(=O)c2ccc(CN3CCN(C)CC3)c(C(F)(F)F)c2)cc1Oc1ccc(-c2[nH]nc3ncnc(N)c23)cc1`: 18.1% (inactive); `CC(c1ccccc1)N1C(=O)/C(=C/c2csc(C#N)n2)SC1=S` (stereo not drawn): 41.8% (inactive). With `O=C(COc1ccc(C2SCC(=O)N2c2ccc(F)cc2)cc1)c1ccccc1` (stereo not drawn), the growth was 87.4% (inactive). Next, `COc1ccc(-c2nnc(SCc3ccc(O)c4ncccc34)o2)cc1`: 9.32% (active); `O=c1[nH]c(CNc2ccc(NCc3c(-c4ccccc4)no[n+]3[O-])cc2)nc2c1cnn2-c1ccccc1`: 61.9% (inactive); `COc1ccc(N)cc1C(=O)Nc1cccc(-c2cc(=O)c3c(OC)c(OC)c(OC)cc3o2)c1`: 35.4% (inactive). Take `CCCC(=O)NC(c1cccnc1)c1cc(C(C)=O)c2cccnc2c1O` (stereo not drawn): the growth was 38.2% (inactive).
